Assay results published in the supplement of paper PMC11417369.
± gives the standard deviation of the averaged measurements. The full ranking holds about 25,000 sequences; the median of “ln(normalized median fluorescence intensity)” is about 8.9, and the highest 2% start at about 10. The entries come from a sample that favours the highest values as a whole.

Tested on: PfAP2-LT AP2 domain (GST-tagged)
Assay: gcPBM binding intensity (ln(normalized median fluorescence intensity)); higher = stronger DNA binding
Procedure, shortened: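 Using an Agilent 4 × 180k array, primer-extended double-stranded 36-bp intergenic genomic probes and negative controls were exposed for 1 h to GST-fused P. falciparum DNA-binding domains expressed in E. coli. Binding was carried out in 1× PBS with 1% milk, 0.2 mg/ml BSA, 0.5% salmon testes DNA and 0.03% Triton X-100, and protein was detected with Alexa488 anti-GST antibody and a 488 nm scan. Binding intensity is the highest Masliner-normalised natural-log median intensity across replicate spots of either probe orientation.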

Sequence | gcPBM binding intensity (ln)
TATATATATATATATATATATATATATATATGTATA [TGCATGCA_negctrl_site17] | 9.8 ± 0.38
TTTTGAAGAAAATTCTTTTTTTTTTTTTTTTGTAAA [CACACA_negctrl_site102] | 7.76 ± 0.65
AAATGTACAGGACGCACACACATATATATATATATA [CACACA_site3674] | 10.11 ± 0.05
TTTTGTTGATTTATATCTGTAGGGTTTAATATAACA [XGTACX_negctrl_site174] | 8.51 ± 0.33
CACAAACAAAAACACACACACACACCCACAAAAATG [CACACA_site2429] | 10.2 ± 0.34
TGGGAAAAAATATATGCACACCCCCCAAAAAAAAAA [CACACA_site8696] | 10.48 ± 0.071
AAAAAAAAAAAAAACACACACACACCCAAATACATA [CACACA_site708] | 9.99 ± 0.24
AAAAATAACATATAAACACACATATAGATTTATATA [CACACA_site7738] | 8.94 ± 0.37
TATATCTTAATATACACACACACATATATATATATA [CACACA_site4968] | 9.71 ± 0.014
AATTAAATGATTTATACATGCATATAAATATAAATA [TGCATGCA_site579] | 8.71 ± 0.43
TTAATAACAAAATAAACACACATATATAAATCCACA [CACACA_site1590] | 9.09 ± 0.38
AAAGAAAGAAGACACACACACATATATAAATATCAA [CACACA_site7715] | 9.88 ± 0.23
GTGTAAATATAATTAGTTTCACAAAACAAATATTTA [CACACA_negctrl_site717] | 8.61 ± 0.42
GACGACTATATTAATTGTACTCAATTTAAGCATAAT [XGTACX_site2750] | 8.72 ± 0.35
TACAGATACGGACACACACACACACCCAGACAAAAA [CACACA_site4432] | 10.2 ± 0.46
GAACAAACAAAGAAAGAACACACATACACAATATAC [CACACA_site8918] | 9.6 ± 0.38
AATAAAAAGGAACACACACACACACCGATATATATA [CACACA_site5895] | 10.08 ± 0.085
AAAAATTTGGCATACACACACACACGCACACGCACA [CACACA_site6422] | 10.2 ± 0.21
CATATGTATATGACTACACACAAGGGTGTACATATA [CACACA_site1164] | 9.2 ± 0.38
TATATATATATATTTACACACATTCATATAAATTCA [CACACA_site3532] | 9.04 ± 0.28
ATAAATTAACATTAAAGTACATTTTAATAAATATTA [XGTACX_site3647] | 8.31 ± 0.52
TCATATGTGAAACACACACACACACCCAAAAAAACA [CACACA_site3247] | 10.06 ± 0.028

Sequence | gcPBM binding intensity (ln)
TATATATATAAACACACACACACATATATATATATT [CACACA_site8814] | 9.84 ± 0.014
TGCAACAAAATAAACACACACACACCCCCACAAAAA [CACACA_site3388] | 10.36 ± 0.057
TTAATATTTTGATGTGTACACATTAAAATAGTTTTA [CACACA_site5712] | 8.46 ± 0.48
CATACACGCGGACACACACACACACGCATATATAAC [CACACA_site6427] | 10.1 ± 0.23
TGAACACATACATACACACACACAAAAAAAAAAAAA [CACACA_site392] | 9.76 ± 0.4
AAAAAAAAAAAAAAAAAAAAATATATATATATATAT [GTGCAC_negctrl_site426] | 9.67 ± 0.085
TTTTTTAAATAATATTGTACAAAAAATGTATAAATA [XGTACX_site3010] | 8.44 ± 0.42
GTATATATGTATGTATGTACGTATATAGTTATGTAT [XGTACX_site6769] | 8.98 ± 0.3
AACCTATCTATAGGAACAATATATATATATATAATT [CACACA_negctrl_site1707] | 8.98 ± 0.33
CACGCATACGGACACACACACACACCGATATATATA [CACACA_site4521] | 9.89 ± 0.33
CATAAAAATATTAATAAACACACAATCAGATATTGA [CACACA_site9032] | 8.87 ± 0.45
TATTTATTAATATGTACACACATCAACCATATTAAC [CACACA_site7001] | 9.04 ± 0.29
ACACATACTAAAATGTTGTGAAATATGATAATGTGA [CACACA_negctrl_site851] | 9.11 ± 0.47
CAACATATGCATATGTGTACATATTTTATTTTCAAC [XGTACX_site2237] | 8.82 ± 0.42
CAAAAAAACAAACACACACACACACCCATATATATA [CACACA_site3653] | 10.25 ± 0.085
TTACACTAAATATGTTCACACATTTTTTCCATCATA [CACACA_site4647] | 8.79 ± 0.45
AAAATAACGAGTCAAACACACATATTTATATTTATA [CACACA_site7050] | 8.95 ± 0.45
AGGACAAGGGTTACATGTACATATATATATATATAT [XGTACX_site901] | 10.2 ± 0.14
GAGAAATGGAGACACACACACATATTATATATATAT [CACACA_site1532] | 9.85 ± 0.15
GAAATATTGAAACACACACACAAACATATATATATA [CACACA_site1911] | 10.1 ± 0.26
ACATGTAATATAATGTGTACATATACAAAGGTATAT [XGTACX_site4145] | 9.34 ± 0.59
AAAAAAAAAAAACACACACACAAAAAAAAATATATA [CACACA_site1105] | 9.85 ± 0.54
